Data on 60 compounds can be found in PubChem BioAssay AID485346 (Sanford-Burnham Center for Chemical Genomics, 2010).

Broadly, the inhibition is the drop in the measured response relative to a control, in per cent.

Molecules are shown by their SMILES. Hit rate of the full screen: of about 330,000 compounds, about 10,000 (3%) were called active. The sample as a whole holds a higher share of actives than the screen did. Unmarked numbers belong to inactive results.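 The calls were made as follows: active = inhibition of at least 50% at 8 µM in the primary screen; inactive = the rest.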

Sequence of Protein Mdm4 (Homo sapiens) + E3 ubiquitin-protein ligase Mdm2 (Homo sapiens) (O15151 whole entry, looked up): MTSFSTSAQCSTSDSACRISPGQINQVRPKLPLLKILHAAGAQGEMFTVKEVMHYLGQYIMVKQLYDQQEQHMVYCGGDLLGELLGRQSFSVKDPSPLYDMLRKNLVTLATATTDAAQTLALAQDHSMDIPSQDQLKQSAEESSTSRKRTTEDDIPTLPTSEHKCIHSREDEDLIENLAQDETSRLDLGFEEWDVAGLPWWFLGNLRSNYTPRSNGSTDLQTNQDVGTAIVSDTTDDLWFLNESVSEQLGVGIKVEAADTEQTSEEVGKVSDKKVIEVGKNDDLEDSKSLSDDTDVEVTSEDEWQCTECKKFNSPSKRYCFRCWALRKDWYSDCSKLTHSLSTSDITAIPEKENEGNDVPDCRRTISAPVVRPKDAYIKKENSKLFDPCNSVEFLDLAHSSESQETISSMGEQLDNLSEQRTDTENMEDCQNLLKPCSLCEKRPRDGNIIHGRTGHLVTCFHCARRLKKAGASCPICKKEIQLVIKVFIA
Sequence of Protein Mdm4 (Homo sapiens) + E3 ubiquitin-protein ligase Mdm2 (Homo sapiens) (Q00987 whole entry, looked up): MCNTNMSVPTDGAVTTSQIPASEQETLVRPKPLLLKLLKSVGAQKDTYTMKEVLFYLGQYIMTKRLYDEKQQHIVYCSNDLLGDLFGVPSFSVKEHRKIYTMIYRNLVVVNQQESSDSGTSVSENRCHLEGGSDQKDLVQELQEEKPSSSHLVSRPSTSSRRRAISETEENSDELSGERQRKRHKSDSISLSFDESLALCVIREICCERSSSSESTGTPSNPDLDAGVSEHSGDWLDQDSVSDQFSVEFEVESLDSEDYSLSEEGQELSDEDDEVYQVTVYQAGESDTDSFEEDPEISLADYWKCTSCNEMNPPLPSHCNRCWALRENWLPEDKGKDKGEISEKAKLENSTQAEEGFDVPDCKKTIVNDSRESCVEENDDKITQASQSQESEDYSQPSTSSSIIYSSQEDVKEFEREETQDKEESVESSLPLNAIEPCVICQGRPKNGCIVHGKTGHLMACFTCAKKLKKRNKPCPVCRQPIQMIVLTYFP

This assay concerns the target Protein Mdm4 (Homo sapiens) + E3 ubiquitin-protein ligase Mdm2 (Homo sapiens) (UniProt O15151+Q00987). Description: disruptors of Mdm2/MdmX RING complex – cell-based, luminescence, split luciferase, SaOS-2, uHTS, primary screen (AID 485346). The note with it: SaOS-2 split-luciferase Mdm2/MdmX complementation, at 8 µM, stronger effect = higher value.
In the case of `Cc1ccc(NC(=O)c2nc[nH]c2C(=O)N[C@@H](CCCCNC(=O)OC(C)(C)C)C(=O)OC(C)(C)C)cc1`, the inhibition is 31.7%.

With `O=C(CCCN1C(=O)/C(=C\c2ccccc2)SC1=S)Nc1ccccc1O`, the inhibition is 79.6% (active).

In the case of `CCOc1ccc2c(c1)c(=O)c(S(=O)(=O)c1ccc(C)cc1)cn2CC`, the inhibition is 5.7%.

Consider `C/C(=N\N(C)C)c1ccc(OCCOc2ccc([N+](=O)[O-])cc2)cc1`, for which the inhibition is -8.83%.

As to `COc1ccc(C(C[N+](=O)[O-])n2nc(C)cc2C)cc1` (stereo not given), the inhibition is 69.3% (active).

Regarding `COc1ccc2c(c1)C(=C(C#N)C#N)C(=O)N2CCc1ccccc1`, the inhibition is 8.08%.

As for `COc1ccc(C)cc1NC(=O)CSc1nnc2ccc(-c3ccccn3)nn12`, the inhibition is 15.8%.

For the compound `Oc1c(CN2CCN(c3ccc(F)cc3)CC2)cc(Cl)c2cccnc12`, the inhibition was 65% (active).

As for `COC(=O)c1c(NC(=O)COc2ccc(Cl)cc2Cl)sc2c1CC(C)(C)NC2(C)C`, the inhibition was 100% (active).

Regarding `COc1ccc(C(=O)CCC(=O)Nc2cccnc2)c(OC)c1`, the inhibition was 9.02%.

On to `CCCn1nc(C(=O)NNC(=O)CSCC(=O)Nc2cc(C)on2)c2ccccc2c1=O`, for which the inhibition is -23.6%.

For `CCC(C)(C)c1ccc(Oc2ccc(NC(=O)COC(=O)C3=COCCO3)cc2)cc1`, the inhibition is 0.755%.

Turning to `COc1ccc(S(=O)(=O)N2CCN(C(=O)N(C)C)C2C)cc1` (stereo not given), the inhibition was -11.6%.

Regarding `CC[C@@H]1CCCCc2ccccc2[C@@H](C(=O)C[C@H](O)CC(C)=O)OC1=O`, the inhibition was 33%.

Consider `CC[C@]1(O)CC2CN(CCc3c([nH]c4ccccc34)[C@@](C(=O)OC)(c3cc4c(cc3OC)N(C=O)[C@H]3[C@@](O)(C(=O)OC)[C@H](OC(C)=O)[C@]5(CC)C=CCN6CC[C@]43[C@@H]65)C2)C1` (stereo not given in full), for which the inhibition was 67.5% (active).

As to `COCCCN1C(=O)C(=O)/C(=C(/O)c2ccc(S(=O)(=O)N3CCOCC3)cc2)C1c1ccc(F)cc1` (stereo not given), the inhibition is -23.9%.

For `CN(C)CCCNC(=O)/C=C/c1ccc(OCc2c(F)cccc2Cl)cc1`, the inhibition is 41.4%.

As for `COc1ccc(-c2c(C(C)=O)c(C)nc3sc4c(=O)n(-c5ccc(C)cc5)nnc4c23)cc1`, the inhibition was 16.5%.

In the case of `CCOc1ccccc1NC(=O)Cn1nnc(C(=O)NCc2cccs2)c1N`, the inhibition is 61.5% (active).

As to `O=C(Oc1ccc(Br)cc1)c1cccnc1`, the inhibition was -5.87%.

`Oc1ccc(/C=N/Nc2nc(-c3ccccc3F)nc3ccccc23)c(O)c1`: the inhibition is 69% (active).

With `O=C(NCCS(=O)(=O)N1CCN(c2ccc(F)cc2)CC1)c1ccc2c(c1)OCO2`, the inhibition was 7.26%.

Turning to `CCCN1CCN(C(=O)CCCNC(=O)c2ccc(Cl)cc2)CC1`, the inhibition is -0.622%.

On to `CCc1ccc(OCC2c3cc(OC)c(OC)cc3CCN2C(C)=O)cc1` (stereo not given), for which the inhibition is 6.86%.

On to `Cc1n[nH]c(=O)c2c(NC(=O)COC(=O)c3ncc(Cl)c(Cl)c3Cl)oc(C)c12`, for which the inhibition was 8.36%.

For the compound `COc1cc(/C=C/C(=O)OCC(=O)NCCCc2ccccc2)ccc1O`, the inhibition is -15.8%.

As for `CCN(CC)CCN1C(=O)C2C(C(=O)Nc3ccc(Br)cc3)C3C=CC2(O3)C1C(=O)NC1CCCCC1` (stereo not given), the inhibition is -3.95%.

`CCN(CC(=O)Nc1c(F)cccc1F)C(=O)c1ccc(-c2ccccc2)cc1`: the inhibition was -3.86%.

As to `COc1ccc(C(C(=O)NC2CCCCC2)N(C(=O)c2snc(C(N)=O)c2N)c2ccccc2OC)cc1` (stereo not given), the inhibition was 23.2%.

Regarding `COc1ccc(C(=O)NC(C)Cn2nc(C)cc2C)cc1OC1CCN(C(C)=O)CC1` (stereo not given), the inhibition was 2.18%.

For `FC(F)(F)Oc1ccc(-c2cn3cccnc3n2)cc1`, the inhibition is -41.1%.

Regarding `Cc1ccc(NC(=S)NC(NC(=O)Cc2cccc3ccccc23)C(Cl)(Cl)Cl)cc1` (stereo not given), the inhibition is 79.8% (active).

Regarding `Cc1ccc(C(=O)O)cc1N1C(=O)CCCC1=O`, the inhibition is -17.1%.

Regarding `CCCCOc1ccc(C(=O)N/C(=C/C=C/c2ccccc2)C(=O)N2CCOCC2)cc1`, the inhibition was -5.91%.

On to `CCCCCNC(=O)C1c2ccccc2Oc2ccccc21`, for which the inhibition is -5.28%.

`CNc1ccc(SC#N)cc1`: the inhibition was 0.392%.

Turning to `Cc1ccc2occ(/C=N/NC(=O)c3ccccc3C)c(=O)c2c1`, the inhibition is 68.7% (active).

Take `C=CCn1c(CNS(=O)(=O)c2ccc(Br)cc2)nnc1SC`: the inhibition was 20.2%.

On to `COc1ccc(C(C#N)N2N=C(C)CC2(C)C)cc1` (stereo not given), for which the inhibition is -22.4%.

Regarding `C/C(=N\Nc1ccc([N+](=O)[O-])cc1)c1ccc(-n2nncc2C(C)(C)C)cc1`, the inhibition was 22.2%.

`COc1ccc(N2CC(NS(=O)(=O)c3ccc4ccccc4c3)CC2=O)cc1` (stereo not given): the inhibition is 4.41%.

Turning to `CC1=C(C/C=C(\C)CCCC(C)CCCC(C)CCCC(C)C)C(=O)c2ccccc2C1=O` (stereo not given), the inhibition was -7.28%.

For the compound `COc1nnc(-c2ccc(C)c(S(=O)(=O)N(C)C)c2)c2ccccc12`, the inhibition was 13.5%.

Take `O=C(Nc1ccc(N2CCN(C(=O)C3CC3)CC2)cc1)c1cccs1`: the inhibition is -10.3%.

For `COc1cc(OC)cc(C(=O)NC2CCN(C(=O)N3c4ccccc4Sc4ccccc43)CC2)c1`, the inhibition was 9.25%.

Turning to `Cc1cccc(C(=O)NCC(=O)OCC(=O)N2CC3(C)CC2CC(C)(C)C3)c1` (stereo not given), the inhibition is -13.6%.

In the case of `COc1ccccc1-c1sc2ccccc2c1C#CC1(O)CCCCC1`, the inhibition is 12%.

With `C=CCn1c(SCc2c(C)noc2C)nc2sc3c(c2c1=O)CCC(C)C3` (stereo not given), the inhibition was 52.5% (active).

As for `Cc1ccnc(SCC(=O)Nc2cccc(S(=O)(=O)N3CCOCC3)c2)n1`, the inhibition is 15.8%.

Consider `CCC1(CC)NC(=O)N(CC(=O)OCC(=O)c2cc(C)c(C)cc2C)C1=O`, for which the inhibition is 22.7%.

On to `Cc1cc(C)nc(S/C=C/C(=O)c2ccccc2)n1`, for which the inhibition was 65.8% (active).

On to `O=c1c([N+](=O)[O-])cccn1Cc1ccc(F)cc1Cl`, for which the inhibition was 10.4%.

As for `CCN(CCCNC(=O)c1ccc2c(c1)NC(=O)CN2C)c1cccc(C)c1`, the inhibition was 82.6% (active).

`CCOC(=O)c1ccc(NC(=O)c2cc(=O)[nH]c3ccccc23)cc1`: the inhibition was 23%.

In the case of `Cc1nnc(SC(C(=O)Nc2cc(Cl)cc(Cl)c2)c2ccccc2)[nH]c1=O` (stereo not given), the inhibition was -11%.

Consider `Cc1cccc(NC(=S)NCCN(C2CCCCC2)C2CCCC2)c1`, for which the inhibition was 44.3%.

As for `O=C(COc1ccccc1[N+](=O)[O-])N/N=C/c1ccc[nH]1`, the inhibition was 3.97%.

In the case of `CCC(=O)NCc1cc(-c2nn(C)c(=O)c3ccccc23)ccc1OC`, the inhibition is 20.9%.

`COc1ccc(-c2cc(C(=O)Nc3ccccc3O)c3ccccc3n2)cc1`: the inhibition was 9.09%.

As for `Cc1cccc(NC(=O)CN2CCN(CC(=O)NCC3(N4CCCCC4)CCCCC3)CC2)c1C`, the inhibition was -24.2%.
